# Assay outcomes from PubChem BioAssay.
# CYP2C19 inhib: inhibitors of human CYP2C19; CYP2C19 Supersomes, luciferin-H EGE luminescence, 30 min; P33261; 21% of 96,000 active; inhibition, % at 5 µM; AID 778;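 active = CYP2C19 inhibition above a set limit at 5 µM in the primary screen, cut at about 50% in these data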;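 also: plate controls were negative control wells for no effect and 2.5 mM tranylcypromine positive control for full effect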
# Target sequence (P33261 whole entry, looked up): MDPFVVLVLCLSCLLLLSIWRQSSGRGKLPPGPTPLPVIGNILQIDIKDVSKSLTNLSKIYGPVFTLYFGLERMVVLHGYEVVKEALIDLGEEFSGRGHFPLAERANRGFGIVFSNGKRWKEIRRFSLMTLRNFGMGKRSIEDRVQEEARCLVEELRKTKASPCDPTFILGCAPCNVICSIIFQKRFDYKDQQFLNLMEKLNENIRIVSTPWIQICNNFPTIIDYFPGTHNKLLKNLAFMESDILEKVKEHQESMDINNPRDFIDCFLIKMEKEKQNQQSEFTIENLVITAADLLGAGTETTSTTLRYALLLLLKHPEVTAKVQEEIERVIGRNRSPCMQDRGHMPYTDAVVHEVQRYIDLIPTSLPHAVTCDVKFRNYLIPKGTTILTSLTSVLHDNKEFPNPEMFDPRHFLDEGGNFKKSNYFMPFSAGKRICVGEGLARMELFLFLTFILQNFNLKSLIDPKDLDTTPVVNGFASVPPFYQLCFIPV
# CYP2C9 inhib: human CYP2C9 inhibition; CYP2C9 Supersomes, luciferin-H conversion, luminescence; inhibition, % at 5 µM; 20% of 96,000 active; AID 777;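 active = blocking of liver enzyme CYP2C9 beyond about 50% at 5 µM, limit read from the data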
# CYP2C9 activ: activators of human CYP2C9; P11712; recombinant CYP2C9, luciferin-H conversion, luminescence; stronger effect = higher value; factor 1 = untreated enzyme, 0 = blocked; activation factor at 5 µM; 1.4% of 96,000 active;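 active = activation factor of 2 or more for CYP2C9 at a 5 µM dose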;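 also: 0 = sulfaphenazole-blocked wells and 1 = vehicle-only wells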
# CYP2C19 act: activators of human cytochrome P450 2C19; P33261; recombinant CYP2C19, luciferin-H EGE luminescence; stronger effect = higher value; 0 = fully inhibited enzyme, 1 = untreated enzyme; activation factor at 5 µM; 96,000 tested, under 10 active;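 active = activation factor of at least 2 at 5 µM in the primary screen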;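 also: 0 = wells with 2.5 mM tranylcypromine and 1 = vehicle-only wells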
# PostGolgi yeast: growth inhibition of a yeast mutant, post-Golgi transport screen | post-Golgi transport phenotypic cell assay | inhibition, % at 10 µM | 0.9% of 98,000 active;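 also: yeast cells grown in 1536-well plates; yeast grown about 18 h at 30C before absorbance read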
# PostGolgi ctrl: growth of the yeast control strain, post-Golgi counter-screen. 5% of 98,000 active. efflux-deficient yeast background strain, growth absorbance A615, 16 h. AID 738. inhibition, % at 10 µM
# * hit, by the source's call; . = no result given. A selection: hits, their analogues and other compounds. The true share with any hit is near 32%. Rule as the data show it, unless noted: active = inhibition above about 30%; inactive = the rest.
SMILES,CYP2C19 inhib,CYP2C9 inhib,CYP2C9 activ,CYP2C19 act,PostGolgi yeast,PostGolgi ctrl
COCCNCC(=O)C12CC3CC(CC(C3)C1)C2,25,-8,1.1,0.8,-7,3
O=C1c2ccccc2C(=O)N1CC1CCCO1 (stereo not given),11,4,1,0.9,-12,29
O=C(c1cc2c(s1)CCCCC2)N1CCN(c2ncccn2)CC1,69*,92*,0.1,0.3,5,23
COC(=O)C(NC(C)=O)(Nc1nc2ccc(S(C)(=O)=O)cc2s1)C(F)(F)F (stereo not given),2,64*,0.4,1,-4,3
O=C1CN(C(=O)CSc2nnnn2-c2ccc(Cl)cc2)c2ccccc2N1,13,-5,1,0.9,9,9
CCOc1ccc(CN2CCN(S(=O)(=O)c3ccc(NC(C)=O)cc3)CC2)cc1OC,7,40,0.6,0.9,2,6
CN(C)S(=O)(=O)c1ccc(NC(=O)CN2CCN(C(c3ccccc3)c3ccccc3)CC2)cc1,-4,3,1,1,14,3
CCOc1ccccc1NC(=O)CSc1nnc(-c2ccccn2)n1Cc1ccco1,72*,79*,0.2,0.3,-1,4
Cc1nn(-c2ccccc2)c(C)c1C(=O)Nc1nnc(-c2ccco2)o1,-2,-23,1.2,1,2,-4
COc1ccc(-c2nnn(CC(=O)N(Cc3ccccc3Cl)C(C(=O)NCC3CCCO3)c3ccco3)n2)cc1 (stereo not given),7,43,0.6,0.9,-6,-3
O=S(=O)(Nc1cccc2ccccc12)N1CCCC1,68*,10,0.9,0.3,17,9
O=S(=O)(c1ccccc1)c1nc(-c2ccco2)oc1N1CCCCCC1,66*,58*,0.4,0.3,-8,42*
Cc1ccccc1CNC(=O)c1ccc(CSCc2ccccc2)cc1,-1,6,0.9,1,23,4
CC(=O)c1cccc(NC(=O)c2ccc(N(Cc3ccc(C)cc3)S(C)(=O)=O)cc2)c1,85*,85*,0.1,0.1,-1,5
Cc1csc(Sc2ccc([N+](=O)[O-])cc2C(=O)OCC(=O)NC2CCCC(C)C2C)n1 (stereo not given),58*,50*,0.5,0.4,-1,5
Cc1ccc(Cn2nnnc2CN2CCC(O)(c3ccccc3F)CC2)cc1,.,.,.,.,5,18
COc1cc(S(=O)(=O)N2CCC(O)(c3cccc(C(F)(F)F)c3)CC2)ccc1-n1cnnn1,32,64*,0.4,0.7,-10,3
O=C(c1cc(-c2ccccn2)nc2ccc(Br)cc12)N1CCc2ccccc2C1,87*,89*,0.1,0.1,30,71*
O=C(NCCc1cn2ccccc2n1)c1ccccc1F,18,8,0.9,0.8,-5,10
C=CCNC(=O)c1onc(CSc2cccc(OC)c2)c1C(=O)O,6,67*,0.3,0.9,-2,7
COc1cccc(CNC(=O)C23CN(Cc4ccccc4)CC2C(c2ccc([N+](=O)[O-])cc2)=NO3)c1 (stereo not given),39,11,0.9,0.6,-4,33*
O=C(NCCc1ccccc1)c1ccccc1NS(=O)(=O)N1CCCC1,89*,86*,0.1,0.1,-3,14
CCOC(=O)N1CCC(=NNS(=O)(=O)c2cccc([N+](=O)[O-])c2)CC1,-12,16,0.8,1.1,-1,7
CC1(C)Cc2ccccc2-c2nnc(SCC(=O)N3CCN(c4ccccc4)CC3)n21,80*,62*,0.4,0.2,2,14
CC(=O)c1c(N2CCOCC2)nc(=S)n(-c2ccc([N+](=O)[O-])cc2)c1C,6,19,0.8,0.9,-1,0
SMILES,CYP2C19 inhib,CYP2C9 inhib,CYP2C9 activ,CYP2C19 act,PostGolgi yeast,PostGolgi ctrl
CN(C)S(=O)(=O)c1ccc(C(=O)OCC(=O)Nc2ccccc2OC(F)F)cc1,8,58*,0.4,0.9,-3,-3
CC1=CC(C)(C)N2C(=O)C3(C(C#N)=C(N)OC4=C3C(=O)CCC4)c3c(C)c(C)cc1c32 (stereo not given),-9,13,0.9,1.1,-2,-4
NS(=O)(=O)c1ccc(NC(=O)CSc2ccc3ccccc3n2)cc1,8,16,0.8,0.9,10,6
CCCCNCC(=O)Nc1ccc(NC(=O)CNCCCC)cc1,1,13,0.9,1,-5,1
C#CC(C)(CC)NC(=O)Cn1nnc(-c2ccc(S(C)(=O)=O)cc2)n1 (stereo not given),0,17,0.8,1,2,7
O=P(c1ccccc1)(c1ccccc1)C(c1ccco1)N1CCOCC1 (stereo not given),11,3,1,0.9,-2,18
COc1ccc(CN2CCSCC2)cc1O,48,-4,1,0.5,-4,2
Cc1ccc(S(=O)(=O)CCC(=O)OCC(=O)Nc2ncc(Cl)cc2Cl)cc1,9,-10,1.1,0.9,-3,-4
Cc1csc(=NC(=O)c2ccccc2)n1Cc1ccco1,72*,37,0.6,0.3,-4,6
CCC(Sc1nc(=O)cc(N)n1CCc1ccccc1)C(=O)Nc1ccccc1C#N (stereo not given),20,24,0.8,0.8,-5,-7
Cc1ccc2cc(CN(CCN3CCOCC3)Cc3nnnn3Cc3ccco3)c(=O)[nH]c2c1C,38,69*,0.3,0.6,-1,1
COc1cc(C)nc(Oc2ccc(OCCOc3ccc(C)cc3)nn2)n1,35,48,0.5,0.6,-8,19
O=C(N/N=C/c1ccc(OC2CSC2)cc1)c1ccccc1,-11,6,0.9,1.1,-4,0
CCC(CC)C(=O)NCCc1cc2c(OC)ccc(OC)c2[nH]c1=O,43,37,0.6,0.6,11,5
CCCn1nnnc1NCc1cccn1C,8,-7,1.1,0.9,15,-7
O=C(c1cccc(F)c1)N1CCN(C(=O)c2cc3ncc(Br)cn3n2)CC1,24,11,0.9,0.8,-6,10
Cc1cc(C)n(-c2nc3ccccc3[nH]c2=O)n1,.,.,.,.,6,-6
CCOC(=O)CCn1cc(F)c(=O)n(Cc2ccccc2)c1=O,52*,11,0.9,0.5,-4,-5
N#C/C(=C(/O)COC(=O)Cc1c[nH]c2ccccc12)c1nc2ccccc2[nH]1,10,82*,0.2,0.9,12,2
O=C(C1CCCN1S(=O)(=O)c1cccc2cccnc12)N1CCc2ccccc21 (stereo not given),70*,62*,0.4,0.3,-6,11
CCn1c(SC(C)C)nnc1-c1c[nH]c2ccccc12,81*,9,0.9,0.2,3,3
COc1ccc(S(=O)(=O)Cc2ccc(C(=O)NCc3cccs3)o2)cc1,27,60*,0.4,0.7,-2,6
CCOC(=O)C(Cc1ccc(NC(=O)/C(=C/c2ccccc2)NC(=O)c2ccccc2)cc1)N1C(=O)c2ccccc2C1=O (stereo not given),52*,91*,0.1,0.5,-2,6
Cc1ccc(-c2noc(CCC(=O)N(C)c3ccccc3C)n2)cc1,82*,94*,0.1,0.2,0,20
